TGFb SMAD3 inh: qHTS for Inhibitors of TGF-b. 410,000 compounds, 1.2% hits. Potency, µM (highest dose often 46.1 µM), hits mostly inhibitors. HepG2 CAGA-GFP TGF-b/SMAD3 reporter, GFP fluorescence, 18 h; TGF-beta stimulated, 500 pg/mL final; further: nearly all actives have a fitted effect of over 65% in size
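First, reporter cells (HEPG2 CAGA-GFP) rested 2 h at 37 degrees C. Next, compounds were pinned in and TGF-beta added to 500 pg/mL final. After 18 h, GFP was imaged per cell and summed per well.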
D3 antag: qHTS of D3 Dopamine Receptor Antagonist: qHTS; D(3) dopamine receptor (Homo sapiens), P35462; D3R cells, DiscoveRx beta-arrestin luminescence, antagonist mode; hits give low values; max response, negative = inhibition, %; 360,000 compounds, 2.5% hits; AID 652054, 2013; in the data active means max response below about -50%; inconclusive means no clear call, values can overlap the other calls
Target sequence (P35462 whole entry, looked up): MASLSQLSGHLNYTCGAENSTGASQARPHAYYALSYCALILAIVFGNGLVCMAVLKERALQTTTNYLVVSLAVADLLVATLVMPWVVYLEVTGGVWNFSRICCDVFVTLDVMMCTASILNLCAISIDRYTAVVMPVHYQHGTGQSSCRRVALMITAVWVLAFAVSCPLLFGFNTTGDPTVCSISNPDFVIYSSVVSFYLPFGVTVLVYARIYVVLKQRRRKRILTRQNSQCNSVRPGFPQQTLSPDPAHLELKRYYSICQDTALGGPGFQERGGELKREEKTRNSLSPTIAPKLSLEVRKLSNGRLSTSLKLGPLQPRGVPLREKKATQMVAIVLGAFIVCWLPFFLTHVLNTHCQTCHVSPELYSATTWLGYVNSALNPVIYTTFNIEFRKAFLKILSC
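Cells plated overnight at 1500 cells/well, then exposed to library compounds with dopamine controls for 90 minutes at 37 degrees C. DiscoveRx reagent added for 30–60 minutes at room temperature; luminescence read, quantitative HTS format.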
S2 tox: Viability Counterscreen for Primary qHTS for Inhibitors of ATXN expression; S2 cells (HEK-293 line with an ATXN2-luciferase reporter) viability, CellTiter-Fluor protease fluorescence, 24 h; Potency, µM (doses to about 56.7 µM), most hits filed as cytotoxic; 400,000 compounds, 0.49% hits; AID 651635, 2014; further: nearly all actives have a fitted effect of over 40% in size
ATXN2 expr inh: Primary qHTS for Inhibitors of ATXN expression | HEK-293 ATXN2-luciferase reporter, luminescence, 24 h | 360,000 compounds, 0.72% hits | Potency, µM (top dose mostly 57 µM), actives largely listed as inhibitors | AID 1745845, 2022; further: nearly all actives have a fitted effect of over 55% in size
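qHTS (up to 57 uM final) was run with 24 h compound exposure of reporter cells at 37 °C. Each well was multiplexed: SteadyGlo luminescence measured ATXN2-luciferase expression after a fluorogenic Gly-Phe-AFC viability readout (25 uM final).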
HepG2 viability: qHTS for Inhibitors of TGF-b: Cytotox Counterscreen | HepG2 CAGA-GFP viability, ATP luminescence, 18 h | 410,000 compounds, 0.76% hits | Potency, µM (titrated, usually from 46.1 µM), actives largely listed as cytotoxic
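HepG2 CAGA-GFP cells (1000/well, DMEM with 1% FBS) received compound, then TGF-beta at 500 pg/mL final, and were incubated 18 hours at 37 degrees C. Viability was read by CellTiter-Glo luminescence. Media-only wells were set as complete cell-killing and DMSO as no toxicity.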
D3 ag: qHTS of D3 Dopamine Receptor Agonist: qHTS | D(3) dopamine receptor (Homo sapiens), P35462 | D3R DiscoveRx beta-arrestin cells, luminescence, 90 min | AID 652048, 2013 | max activation, % | 410,000 compounds, 0.58% hits; in the data active means max activation above about 30%
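Agonist mode: compounds and dopamine controls were applied to plated cells for 90 min at 37 degrees C after an overnight attachment at 1500 cells/well. Luminescent read-out followed 30 - 60 minutes at room temperature with DiscoveRx detection reagent.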
Hits are given with their value; . = inactive; ? = inconclusive; / = no result shown. Shown are actives, neighbours in structure and some others; about 4.8% of the full set was active somewhere. Unless noted, the call rests on the fitted dose curve; in most records, active means well fitted curve in the direction sought with a large enough effect; inconclusive means small, poorly fitted or top-dose-only effect, or another doubt; inactive means no such curve, though single readings can be large; an effect the other way counts as inactive or inconclusive.

SMILES	TGFb SMAD3 inh	D3 antag	S2 tox	ATXN2 expr inh	HepG2 viability	D3 ag
COc1cc2c(cc1OC)CN(Cc1ccc(F)cc1)CC2	.	.	.	.	.	.
CC1CCN(S(=O)(=O)c2ccc3c(c2)CCC(=O)N3CC(=O)Nc2cccc(C#N)c2)CC1	?	/	/	/	.	.
Cc1ccc2c(c1)nnn2C1CCN(CC(=O)Nc2ccc(F)cc2)CC1	.	?	.	.	.	.
CCOC(=O)[C@]12CCCC=C1N(CCc1ccc(OC)c(OC)c1)C(=O)[C@H](CC(=O)NCCc1ccccc1OC)C2	/	.	/	/	/	.
CCCn1c(CNC(=O)c2ccccc2)nc2ccccc21	.	-79	.	.	.	.
Cc1cc(Br)c2c(c1)/C(=C/C(=O)c1cccs1)C(=O)N2	?	.	?	?	.	.
N#CC(C#N)=C1C=CC=CN1/C(=C\c1ccccc1)C(=O)c1cccs1	.	.	.	.	.	.
CCCCCCC1CCC(C(=O)Nn2c(C)nc3ccccc3c2=O)CC1 (stereo unspecified)	.	.	.	.	.	30.4
CCN1CCN(Cc2ccc(NC(=O)Nc3ccccc3Cl)cc2)CC1	.	-61	.	.	.	.
CCCCOc1ccc(C2=NC(c3ccncc3)=Nc3ccc(OCC)cc3N2)cc1	.	/	.	.	.	.
O=C(c1cc(F)cc(F)c1)N1CCC(c2nc(-c3ccc(S(=O)(=O)N4CCCC4)cc3)no2)CC1	?	/	/	/	.	.
CCN(CC)CCNC(=O)c1ccc(Cl)c(S(=O)(=O)Nc2ccc(Cl)cc2)c1	.	-56.1	?	.	.	.
CS(=O)(=O)c1nc(-c2ccc(F)cc2)cc(C(F)(F)F)n1	?	-79	?	?	11µM	.
O=C(NCCO)c1cccc2c1C(=O)c1ccccc1-2	.	.	.	.	.	.
COc1ccc(Cn2c(=O)c3oc4ccccc4c3n(CC(=O)Nc3c(C)cccc3C)c2=O)cc1	.	/	/	/	.	.
O=C(N/N=C/c1ccccc1)c1ccc(OCc2ccccc2)cc1	.	.	.	/	.	.
N=c1c[n+](N2CCOCC2)[n-]o1	.	-107	.	.	.	.
O=C(CC(C(=O)c1ccccc1)c1ccccc1)c1ccccc1 (stereo unspecified)	.	.	?	.	.	.
CCN1C(=O)[C@@H]2[C@@H](c3ccc(-c4ccc(F)cc4)c(OC)c3)N3CCCC[C@@]3(C(=O)OC)[C@@H]2C1=O	.	.	.	.	.	32.8
CCS(=O)(=O)N1CC(=O)N(c2cccc(Cl)c2)C(C)(C(=O)NC2CCCCCC2)C1 (stereo unspecified)	?	/	/	/	.	.
CCOc1ccccc1CNC(=O)c1cnc2sc(N3CCOCC3)nn2c1=O	.	/	/	/	.	.
Cc1cc(N(C)C)cc(C)c1/C=C/c1cc[n+](C)c2ccccc12	8.9µM	/	/	/	.	/
Cc1ccc(Cc2nc3ccccc3nc2SCC(=O)Nc2ccc3c(c2)OCO3)cc1	.	/	.	.	.	.
Cc1cc(C)cc(NC(=O)CN2CCc3ccccc3C2)c1	.	-67	.	.	.	.
CCOc1ccc(C2C(C(=O)Nc3ccc(C)cc3C)=C(C)Nc3c(C(=O)Nc4ccc(C)cc4)cnn32)cc1OC (stereo unspecified)	.	/	/	/	.	.
SMILES	TGFb SMAD3 inh	D3 antag	S2 tox	ATXN2 expr inh	HepG2 viability	D3 ag
CCN1C/C(=C/c2cccc([N+](=O)[O-])c2)C(=O)/C(=C/c2cccc([N+](=O)[O-])c2)C1	?	.	3.98µM	3.16µM	.	.
O=C1C=C(c2ccccc2)C[C@H](c2cccs2)[C@H]1n1nnc([N+](=O)[O-])n1	.	.	28µM	?	.	.
COc1ccc(NC(c2ccc(F)cc2)c2nnc(-c3ccccc3Cl)o2)cc1Cl (stereo unspecified)	.	/	?	.	.	.
CC(=O)Nc1cccc(NC(=O)/C=C/c2ccc(S(=O)(=O)N3CCOCC3)cc2)c1	.	.	.	.	.	.
O=C(CC1OCC2CCCN2C1=O)Nc1ccc([N+](=O)[O-])cc1 (stereo unspecified)	.	.	?	.	.	.
C=C(C)C(=O)Oc1ccc(N=Nc2ccc(C)cc2)ccc1=O	?	.	31.6µM	?	.	.
COc1ccc2c(c1)C(c1ccccc1)NC(=O)C2 (stereo unspecified)	.	.	.	.	11.2µM	.
COc1ccc2nc(N(Cc3cccnc3)C(C)=O)sc2c1	.	/	/	/	.	.
Nc1nc(Cl)cc(N2CCC(c3cc(-c4ccc(Cl)cc4)n[nH]3)CC2)n1	11.2µM	.	?	25.1µM	11.2µM	.
O=C(CSc1n[nH]c(=O)n1C1CC1)c1ccc(F)cc1	.	-59.8	.	.	.	.
COc1ccc2c(Sc3ccccc3)c(C(=O)NCCN(C)C)[nH]c2c1	.	/	.	.	.	.
CC1=[N+](C)c2ccc3ccccc3c2C1(C)C	6.3µM	.	.	?	.	.
Cn1c(CN2CCN(CCO)CC2)c(C#N)c2ccccc21	.	.	.	.	.	.
Cc1ccc(C)c(N2CCN(CCCNC(=O)Cn3cc4c(n3)CCC(C)C4)CC2)c1 (stereo unspecified)	.	-60	.	.	.	.
COc1ccc(/C=C/C(=O)NC(=S)Nc2ccc(S(=O)(=O)Nc3nccnc3OC)cc2)cc1	.	-62.1	.	.	.	.
NC(N)=N/N=C/c1ccc(OCc2ccc(Cl)cc2)cc1	?	.	32µM	?	10µM	.
CNC(=O)C1CCC(Cn2c(=O)c3sccc3n(CC(=O)Nc3ccc(C)c(F)c3)c2=O)CC1 (stereo unspecified)	.	/	.	.	.	.
CC(C)(C)C1CCc2c(C(=O)N/N=C/c3cccs3)csc2C1 (stereo unspecified)	.	?	.	.	.	32
CC1=CC(C)(C)Nc2ccc(OC(=O)c3ccco3)cc21	.	.	?	32µM	.	.
Cc1ccc2nc(-c3ccncc3)c(Nc3ccc(C(C)C)cc3)n2c1	.	/	?	.	.	.
CCC(=O)N1CCc2cc(Br)cc(S(=O)(=O)N3CCCC(C(=O)NCc4ccccc4)C3)c21 (stereo unspecified)	?	/	.	.	.	.
